The source of these data is the supplement of paper PMC8728848.

This is one part of a sample in which the strongest signals are shown more often than they occur.

Holding throughout (assay): glycan array binding signal (z-score within array); higher = stronger binding
Details in all cases: glycan notation: IUPAC condensed, linker removed

The target in one assay is Glc(b1-6)Glc. In outline: (§1)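 Glycan array data were curated from 3228 arrays in the Consortium for Functional Glycomics database and kept only where the protein sequence was available. Glycan names were converted to IUPAC-condensed notation, and columns mapping to the same glycan were averaged. The binding signal is a within-array Z-score, averaged across arrays of the same protein sequence at different concentrations or buffers and across linkers. Negative Z-scores can be read as non-binding.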

Assay [1] deals with GlcNAc(b1-2)Man(a1-3)[GlcNAc(b1-4)][GlcNAc(b1-2)Man(a1-6)]Man(b1-4)GlcNAc(b1-4)[Fuc(a1-6)]GlcNAc. In outline:
as §1

Assay [2] has as its target GlcNAc(b1-2)[GlcNAc(b1-4)]Man(a1-3)[GlcNAc(b1-2)Man(a1-6)]Man(b1-4)GlcNAc(b1-4)GlcNAc. In short, it runs like this:
as §1

The target of assay [3] is GlcNAc(b1-2)[GlcNAc(b1-4)]Man(a1-3)[GlcNAc(b1-4)][GlcNAc(b1-2)[GlcNAc(b1-6)]Man(a1-6)]Man(b1-4)GlcNAc(b1-4)[Fuc(a1-6)]GlcNAc. In short, it runs like this: as §1
For assay [4], the target named is GlcNAc(b1-3)Gal(b1-4)GlcNAc(b1-3)[GlcNAc(b1-3)Gal(b1-4)GlcNAc(b1-3)]GalNAc. In outline: as §1
Assay [5] has as its target GlcNAc(b1-3)[GlcNAc(b1-6)]GalNAc. In outline: as §1
For assay [6], the target named is GlcNAc(b1-6)Gal(b1-4)GlcNAc. In short, it runs like this:
as §1

A further assay addresses GlcNAc(b1-6)GalNAc. In outline:
as §1

The target of assay [7] is Man(a1-2)Man(a1-6)[Man(a1-3)]Man(a1-6)[Man(a1-2)Man(a1-2)Man(a1-3)]Man. In outline: as §1
The next assay concerns the target Man(a1-6)Man. In outline: as §1
In a further assay the target is MurNAc(b1-4)GlcNAc. In short, it runs like this:
as §1

For assay [8], the target named is Neu5Ac(a2-3)Gal(b1-3)[GlcNAc(b1-6)]GalNAc. In short, it runs like this:
as §1

Assay [9] addresses Neu5Ac(a2-3)Gal(b1-4)GlcNAc(b1-2)Man(a1-3)[Neu5Ac(a2-3)Gal(b1-4)GlcNAc(b1-2)Man(a1-6)]Man(b1-4)GlcNAc(b1-4)GlcNAc. In short, it runs like this:
as §1

Assay [10] concerns the target Neu5Ac(a2-3)Gal(b1-4)GlcNAc(b1-2)Man(a1-3)[Neu5Ac(a2-3)Gal(b1-4)GlcNAc(b1-2)Man(a1-6)]Man(b1-4)GlcNAc(b1-4)[Fuc(a1-6)]GlcNAc. In short, it runs like this: as §1
The target in assay [11] is Neu5Ac(a2-3)Gal(b1-4)GlcNAc(b1-2)Man(a1-3)[Neu5Ac(a2-6)Gal(b1-4)GlcNAc(b1-2)Man(a1-6)]Man(b1-4)GlcNAc(b1-4)GlcNAc. In short, it runs like this: as §1
For assay [12], the target named is Neu5Ac(a2-3)Gal(b1-4)[Fuc(a1-3)]GlcNAc(b1-6)[Neu5Ac(a2-3)Gal(b1-3)]GalNAc. In outline:
as §1

The target in assay [13] is Neu5Ac(a2-3)Gal6S(b1-4)GlcNAc. In short, it runs like this:
as §1

Assay [14] has as its target Neu5Ac(a2-3)Gal6S(b1-4)[Fuc(a1-3)]GlcNAc. In outline:
as §1

Assay [15] addresses Neu5Ac(a2-6)Gal(b1-4)GlcNAc(b1-2)Man(a1-3)[Neu5Ac(a2-3)Gal(b1-4)GlcNAc(b1-2)Man(a1-6)]Man(b1-4)GlcNAc(b1-4)GlcNAc. In short, it runs like this: as §1
In assay [16] the target is Neu5Ac(a2-6)Gal(b1-4)GlcNAc(b1-3)Gal(b1-4)GlcNAc(b1-6)[Gal(b1-3)]GalNAc. In outline:
as §1

A further assay has as its target Neu5Ac(b2-6)GalNAc. In outline: as §1
In the next assay the target is Neu5Gc(a2-3)Gal(b1-4)Glc. In outline:
as §1

B1: Apa (Mycobacterium tuberculosis), Rv1860 (protein)
chain: MHQVDPNLTRRKGRLAALAIAAMASASLVTVAVPATANADPEPAPPVPTTAASPPSTAAAPPAPATPVAPPPPAAANTPNAQPGDPNAAPPPADPNAPPPPVIAPNAPQPVRIDNPVGGFSFALPAGWVESDAAHFDYGSALLSKTTGDPPFPGQPPPVANDTRIVLGRLDQKLYASAEATDSKAAARLGSDMGEFYMPYPGTRINQETVSLDANGVSGSASYYEVKFSDPSKPNGQIWTGVIGSPAANAPDAGPPQRWFVVWLGTANNPVDKGAAKALAESIRPLVAPPPAPAPAPAEPAPAPAPAGEVAPTPTTPTPQRTLPA
As for B1, the “glycan array binding signal (z-score)” value with Glc(b1-6)Glc was -0.327; in assay [1], -0.607; in [2], -0.083; in assay [3], -0.482; in [4], 0.26; in [5], -0.468. The “glycan array binding signal (z-score)” value in [6] is -0.453; with GlcNAc(b1-6)GalNAc, -0.174; in assay [7], 0.102; in the assay with Man(a1-6)Man, -0.69; with MurNAc(b1-4)GlcNAc, -0.3; in assay [8], -0.268. Further, the “glycan array binding signal (z-score)” value is -0.603 in [9]; 0.28 in [10]; -0.452 in assay [11]; 0.026 in assay [12]; -0.642 in assay [13]; -0.633 in assay [14]. The “glycan array binding signal (z-score)” value in assay [15] is -0.473; in assay [16], -0.533; with Neu5Ac(b2-6)GalNAc, -0.414; in the assay with Neu5Gc(a2-3)Gal(b1-4)Glc, -0.297.
